Screening results deposited in PubChem BioAssay by National Center for Advancing Translational Sciences (NCATS).
12-hLO inh: qHTS Assay for Inhibitors of 12-hLO (12-human lipoxygenase). purified 12-hLO, xylenol orange hydroperoxide absorbance. Potency, µM (doses to about 57.1 µM), without a hit: at the top dose activity change, negative = inhibition, most hits filed as inhibitors. 0.12% of 150,000 active. AID 1452, 2008; active = well fitted inhibition curve with a large enough effect; inconclusive = small, poorly fitted or top-dose-only effect; also: potency is read from the fitted curve at half-maximal effect; nearly all actives have a fitted effect of over 55% in size
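Hydroperoxide formation by human 12-lipoxygenase from 40 uM arachidonic acid was followed colorimetrically via ferric-xylenol orange complex, using the 573/405 nm absorbance ratio. Enzyme concentration was 150 nM, with 30 min reaction at room temperature.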
ALDH1A1 inh: qHTS Assay for Inhibitors of Aldehyde Dehydrogenase 1 (ALDH1A1). Aldehyde dehydrogenase 1A1 (Homo sapiens), P00352. Purified ALDH1A1, NADH fluorescence, propionaldehyde substrate. Potency, µM (top dose mostly 75.3 µM), without a hit: at the highest dose activity, negative = inhibition, hits mostly inhibitors. 7.3% of 220,000 active. AID 1030, 2008;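 also: potency is read from the fitted curve at half-maximal effect; plate controls were no enzyme wells and a reference inhibitor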
Target sequence (P00352 whole entry, looked up): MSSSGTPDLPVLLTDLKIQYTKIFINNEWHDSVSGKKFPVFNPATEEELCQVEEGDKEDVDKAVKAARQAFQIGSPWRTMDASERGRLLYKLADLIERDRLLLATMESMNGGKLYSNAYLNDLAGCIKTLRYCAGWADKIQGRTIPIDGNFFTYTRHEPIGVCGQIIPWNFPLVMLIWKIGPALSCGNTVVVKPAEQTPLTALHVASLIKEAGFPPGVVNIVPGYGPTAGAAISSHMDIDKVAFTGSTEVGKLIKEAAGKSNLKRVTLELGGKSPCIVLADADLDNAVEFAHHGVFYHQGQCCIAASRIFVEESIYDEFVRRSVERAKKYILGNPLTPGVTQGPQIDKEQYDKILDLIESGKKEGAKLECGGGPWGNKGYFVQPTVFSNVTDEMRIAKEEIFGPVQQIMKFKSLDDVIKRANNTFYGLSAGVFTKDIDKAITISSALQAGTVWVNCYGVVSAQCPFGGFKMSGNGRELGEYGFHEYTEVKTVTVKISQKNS
PNC inhibitor: High Content Assay for Compounds that inhibit the Assembly of the Perinucleolar Compartment; activity change (PNC), negative = inhibition, % at 10 µM; 3.1% of 140,000 active; PC3M PTB-GFP, PNC prevalence imaging, 16 h; hits give low values; AID 2417, 2010;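 active = readout at or below -70, meaning at least 70% loss of cells showing the perinucleolar compartment, a nuclear body marking cancer cells; inconclusive = readout between -30 and a set limit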;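 also: plate controls were DMSO wells for no effect and camptothecin positive control wells for full effect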
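PC3M cells stably expressing PTB-GFP, 750–1000 cells/well, treated 16 h at 37 °C with compound (23 nl of library stock), in duplicate. After paraformaldehyde fixation and Hoechst stain, imaged at 20x; PNC prevalence scored by image analysis.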
LMNA splice mod: qHTS Assay for Modulators of Lamin A Splicing | HeLa LMNA splicing GFP/RFP minigene ratio, 48 h | 0.01% of 200,000 active | Potency, µM (top dose mostly 46.1 µM), inactives show at the highest dose ratio change, negative = inhibition, usual class: inhibitors; active = well fitted inhibition curve with a large enough effect in the signal ratio, with a control signal flat, not every such curve was filed as active; inconclusive = small, poorly fitted or top-dose-only effect, or effect the other way, or a change in a side signal; the % refers to the signal ratio; also: potency is read from the fitted curve at half-maximal effect
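S3 HeLa cells stably expressing lamin A-EGFP splicing minigene plus DsRed2, 600 cells/well, 48 h compound exposure at 37C. Laser-scanning cytometry; analysed as GFP (500-530 nm)/RFP (575-640 nm) total intensity ratio; 0.5% DMSO vehicle.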
HPGD inh: qHTS Assay for Inhibitors of HPGD (15-Hydroxyprostaglandin Dehydrogenase). 15-hydroxyprostaglandin dehydrogenase [NAD(+)] (Homo sapiens), P15428. purified HPGD, NADH fluorescence kinetic, PGE2 substrate. Potency, µM, without a hit: at the top dose activity change, negative = inhibition, usual class: inhibitors. 4.3% of 150,000 active; also: potency is read from the fitted curve at half-maximal effect
Target sequence (P15428 whole entry, looked up): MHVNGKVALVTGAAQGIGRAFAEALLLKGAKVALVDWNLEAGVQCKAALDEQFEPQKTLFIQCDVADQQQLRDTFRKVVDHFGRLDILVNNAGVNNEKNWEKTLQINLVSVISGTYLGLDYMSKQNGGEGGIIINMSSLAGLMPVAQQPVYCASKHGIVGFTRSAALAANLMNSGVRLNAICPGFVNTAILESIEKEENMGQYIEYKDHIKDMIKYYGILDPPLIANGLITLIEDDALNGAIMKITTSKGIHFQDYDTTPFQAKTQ
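NADH formation kinetics: reaction with 30 uM PGE2 and 1 mM NAD+ (final), 20 nM enzyme, Tris-HCl pH 8 with Tween 20, after 15 min compound preincubation at room temperature. Fluorescence change, last versus first of five reads.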
Starred values were filed as active, the others as inactive; u = inconclusive; x = not tested or not shown; [ ] = dose if it differs, or a comment. In the library only some 10% were active in any assay of this set; here they are far more common. Unless noted, calls follow the shape of the dose curve; as a rule, active = well fitted inhibition curve with a large enough effect (not every such curve was filed as active); inconclusive = small, poorly fitted or top-dose-only effect, or another doubt; inactive = no such curve, though single readings can be large or run the other way. Unless noted, % is scaled to controls: 0 for no effect and ±100 for the full control effect.

SMILES	12-hLO inh	ALDH1A1 inh	PNC inhibitor	LMNA splice mod	HPGD inh
C[C@@](N)(C(=O)O)[C@@H]1C[C@@H]1C(=O)O	x	2.5%	x	x	x
CSc1ccccc1NC(=O)c1noc2c1CCC2	-15.0%	25.1µM*	u	-9.6%	u
S=c1nc(-c2cc(Cl)cc(Cl)c2)[nH][nH]1	x	11.2µM*	x	x	x
COc1ccc(Cl)cc1NC(=O)CCn1nc(C)cc1C	x	x	x	12.7%[46 µM]	x
c1ccc(Nc2scc(-c3ccccc3)[n+]2Cc2ccco2)cc1	x	10µM*	x	u	x
COC(=O)c1ccccc1NC(=O)CN1CCC(n2nnc3cc(C(F)(F)F)ccc32)CC1	6.2%	6.5%	u	-2.7%	-12.7%
O=C(CCCOc1ccc(Cl)cc1Cl)N1CCc2ccccc2C1	-24.6%	-2.1%	-19.0	-0.1%	2.51µM*
CCc1ccccc1NC(=O)N1CCC(CN2CCc3ccccc3C2)CC1	x	x	x	-7.9%[46 µM]	x
COC(=O)[C@@]1(Cc2ccccc2)C=C[C@@H](C)N1C(=O)c1ccccc1	-0.9%	39.8µM*	x	x	-24.3%
CC(c1ccccc1)C1CC(=O)N(CC(=O)O)C1=O (stereo unspecified)	-2.2%	8.3%	u	-6.2%	1.7%
O=C(NC1CCCC1)C(c1ccncc1)N(Cc1ccccc1)C(=O)Cc1cccs1 (stereo unspecified)	2.3%	u	-4.5	4.0%	-23.4%
CCOC(=O)c1ccc(-n2c(=S)sc3c(=O)[nH]c(C)nc32)cc1	-2.3%	7.08µM*	u	23.0%	6.31µM*
Cn1c(=O)c(-c2ccc(F)cc2)nc2cnc(OCc3ccccc3)nc21	x	u	x	13.6%	x
N#CC(c1ccc(Cl)cc1)c1ccc(Cl)nn1 (stereo unspecified)	-11.3%	6.31µM*	40.0	-11.5%	-17.7%
CCCOc1ccc(CNC(=O)CN2C(=O)c3cccnc3Oc3ccc(C)cc32)cc1	x	x	x	-25.7%[46 µM]	x
CN(C)CCC(=O)[C@@]1(O)CC[C@H]2[C@H]3CC=C4C[C@@H](O)CC[C@]4(C)[C@H]3CC[C@]21C	-0.6%[11.4 µM]	0.316µM*	x	x	-10.6%
O=C(CCC(=O)c1ccc(Oc2ccccc2)cc1)Nc1cccc(Cl)c1	-2.5%	6.8%	-5.7	-7.6%	-17.1%
COc1ccc(C(=O)C2CCCN(C(=O)c3noc4c3CCCC4)C2)cc1F (stereo unspecified)	x	3.55µM*	x	x	x
N#Cc1ccc(NC(=O)COC(=O)CNC(=O)C2CCCCC2)cc1	-1.7%	0.0%	-104.8*	16.5%	-10.3%
O=C(CC1SC(=Nc2ccccc2)N(CCc2ccccn2)C1=O)Nc1ccc(F)cc1 (stereo unspecified)	5.9%	-13.6%	u	-10.6%	-17.1%
Cc1cc(N2CCC(C(=O)N3CCN(c4cccc(C)c4C)CC3)CC2)n2ncnc2n1	-0.4%	3.98µM*	26.4	u	-23.1%
CCCOc1ccc(N2C(=O)CC(N3CCC(C(=O)OCC)CC3)C2=O)cc1 (stereo unspecified)	-6.0%	u	15.8	-1.1%	-7.1%
COCCn1cc(C(=O)NCCCN2CCC(C)CC2)c2c3ccccc3n(C)c2c1=O	2.6%	u	-12.8	-10.2%	u
O=C(C1CC1)N(Cc1ccco1)c1nc(-c2ccccc2)cs1	-16.2%	6.31µM*	34.7	u	-25.4%
O=C(NCc1ccc(F)cc1)c1ccc(CS(=O)(=O)Cc2ccccc2F)o1	4.7%	12.6µM*	69.6	-3.6%[0.0737 µM]	-19.8%
SMILES	12-hLO inh	ALDH1A1 inh	PNC inhibitor	LMNA splice mod	HPGD inh
CCC(C)c1ccc(O)c(N)c1 (stereo unspecified)	-27.3%	25.1µM*	-29.9	-14.0%	u
O=C(NCC1CCCO1)c1ccc2c(=O)n(CC3CCCO3)c(=S)[nH]c2c1 (stereo unspecified)	4.8%	11.2µM*	u	-18.3%	-16.1%
O=C(CSc1nc2ccccc2n1CC(=O)N1CCCC1)Nc1ccc2c(c1)OCO2	-3.4%	u	15.8	-0.8%	-11.7%
COc1c(-c2coc3cc4c(cc3c2=O)CC(O)C(C)(C)O4)ccc2c1C=CC(C)(C)O2 (stereo unspecified)	-20.0%	u	x	x	15.8µM*
Cc1ccc(S(=O)(=O)NCCCCCC(=O)N(C)C)cc1	-3.1%	u	12.8	6.9%	-11.6%
COc1ccc(NC(=S)NNC(=O)CNc2ccc(Cl)cc2)cc1	x	10µM*	x	x	x
CNC(=O)c1sc(=S)n(-c2ccc(OC)cc2)c1N	x	-3.0%	x	-1.1%[46 µM]	x
Cc1nn(-c2ccccc2)c2nc(C3CC3)cc(C(=O)Nc3ccc(F)cc3)c12	x	x	x	8.8%[46 µM]	x
CN(C)S(=O)(=O)c1ccc(Cl)c(NC(=O)COC(=O)c2ccc(O)cc2)c1	x	u	x	-18.6%[46 µM]	x
COc1ccc(S(=O)(=O)c2cn(C)c3cc(N4CCOCC4)c(F)cc3c2=O)cc1	x	x	x	-12.9%[46 µM]	x
O=C(NCc1cccnc1)c1cn(-c2ccccc2)nc1-c1ccccc1	x	4.47µM*	x	18.8%[46 µM]	x
O=C(CN1C(=O)COc2ccc(S(=O)(=O)NC3CCCC3)cc21)NCc1ccccc1Cl	x	x	x	-1.0%[46 µM]	x
Nc1ccc(Sc2nnnn2-c2ccccc2)c(Cl)c1	-5.2%	22.4µM*	u	-10.1%	-2.4%
O=C(O)C[C@H](S)C(=O)O	0.9%[11.4 µM]	-5.1%[13.5 µM]	x	x	-1.6%
Cc1ccc(C(O)(COC(=O)C(C)C)COC(=O)C(C)C)c(O)c1	x	7.94µM*	x	x	x
COc1ccc(NC(=O)CC2SC(=Nc3ccccc3)NC2=O)c(OC)c1 (stereo unspecified)	-2.3%	-5.3%	u	-12.8%	-4.6%
c1ccc(-c2cc(N3CCCCC3)nc(-c3ccccc3)n2)cc1	6.0%	15.7%	u	-9.4%	u
CCCNC(=O)c1ccc(N(Cc2ccccc2)S(C)(=O)=O)cc1	2.1%	10.9%	-111.7*	-5.6%	-11.7%
COc1cc2c(cc1OC)C(COc1ccccc1OC)N(C(=O)COc1ccc(Cl)cc1)CC2 (stereo unspecified)	x	x	x	-21.9%[46 µM]	x
CC(C)OCC(O)CS(=O)(=O)Cc1ccccc1 (stereo unspecified)	4.7%	12.7%	33.0	-2.3%	12.6µM*
Cc1cccc(CNc2ncncc2-c2ccccc2C(F)(F)F)c1	-5.6%	u	x	u	-7.8%
CC1CCCCN1C(=O)C1CC(c2ccc(F)cc2)=NO1 (stereo unspecified)	-6.4%	0.316µM*	u	0.6%	x
COc1ccc(O[C@H]2C=C[C@@H](c3ccccc3)O[C@H]2CO/N=C(/C)CCC(=O)OC[C@@H]2O[C@H](C#Cc3ccccc3)C=C[C@@H]2Oc2ccc(C)cc2)cc1	x	-4.6%[13.5 µM]	x	x	x
